Assay outcomes deposited in PubChem BioAssay by National Center for Advancing Translational Sciences (NCATS).
Cycloheximide cs: counter-screen hit for Shiga toxin inhibitors, cycloheximide | cell reporter, cycloheximide protein synthesis inhibition counterscreen | max response, % | 300,000 tested, 12% active | AID 2314; in the data active means max response mostly above about 13%, no sharp cut-off; inactive means mostly below about 14%; further: read at 38.3 µM for the half of the compounds with a filed dose
Pf growth 48h: P. falciparum growth inhibition at 48 hours (one generation); 310,000 tested, 5.9% active; P. falciparum luciferase growth in erythrocytes, 48 h; AID 504832; Potency, µM (highest dose often 28.7 µM), actives largely listed as inhibitors
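First compound was added to culture medium, then infected red cells at 0.1% parasitemia and 2% hematocrit (final). After incubation at 37 C under 5% CO2, luciferase detection reagent was dispensed and light output recorded.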
Pf growth 96h: inhibits malaria parasite growth, 96 h; P. falciparum luciferase reporter growth, 96 h; 320,000 tested, 6.9% active; Potency, µM (highest dose often 28.7 µM), hits mostly inhibitors
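Cell-based qHTS: luciferase-tagged P. falciparum in erythrocytes (2% hematocrit, 0.05% parasitemia final) incubated with compounds for 96 hours, 37 C, 5% CO2; luciferase detection reagent then added and luminescence measured.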
Shiga toxin inh: blocks Shiga toxin action in Vero cells | Vero cells, Shiga toxin protein synthesis inhibition reporter | inhibition, % at 38.7 µM | 290,000 tested, 9.2% active | AID 2315; in the data active means inhibition mostly above about 28%, no sharp cut-off; inactive means mostly below about 43%
Each line names hits and unclear results; the compound was inactive in the other large screens. Only some compounds are listed: those with a hit (about 21% of all), similar ones and a draw of the others. Unless noted, the call rests on the fitted dose curve; in most records, active means well fitted inhibition curve with a large enough effect; inconclusive means small, poorly fitted or top-dose-only effect, or another doubt; inactive means no such curve, though single readings can be large or run the other way.

COc1ccc(S(=O)(=O)N(C)C)cc1NC(=O)c1ccc2c(c1)NC(=O)C(C)S2 (stereo not drawn)	Pf growth 48h 9.3µM, Pf growth 96h 5.2µM (no result: Cycloheximide cs, Shiga toxin inh)
O=C(Nc1ccc([N+](=O)[O-])cc1)Nc1ccc(OC(F)F)c(Cl)c1	Pf growth 48h 1.9µM
O=S(=O)(c1ccccc1Cl)N1CCC(O)(c2ccc3c(c2)OCO3)CC1	Pf growth 96h 2.9µM
Cc1ccc(CSc2nnc(-c3ccco3)o2)cc1	Cycloheximide cs 33, Shiga toxin inh 107 (no result: Pf growth 48h)
O=C1CNC(=O)N1CC(O)Cn1c2ccccc2c2ccccc21 (stereo not drawn)	none
N#Cc1ccc(C(=O)OCC(=O)Nc2ccc(S(N)(=O)=O)cc2)cc1	none
CCCCCCCCCC(CC)c1ccc(S(=O)(=O)O)cc1 (stereo not drawn)	none (no result: Cycloheximide cs, Shiga toxin inh)
Cc1ccc(OCCN2CCN(C)CC2)c([N+](=O)[O-])c1	Pf growth 96h inconclusive
Cc1ccc(S(C)(=O)=O)cc1C(=O)NC(C)C1CC2CCC1C2 (stereo not drawn)	none
Cc1nnc(NC(=O)CSc2nc3c(c(=O)n(C)c(=O)n3C)n2C(C)C)s1	none
Cc1cc(C)n2ncc(/C(N)=N/OC(=O)Nc3ccccc3)c2n1	Cycloheximide cs 9.6, Pf growth 96h inconclusive
O=C(NCc1ccco1)/C(=C/c1ccccc1F)NC(=O)c1ccccc1	none
O=C(CC(CC(=O)c1ccccc1)C(=O)O)c1ccccc1	none (no result: Pf growth 48h)
CC(C)N(C(=S)Nc1cc(S(=O)(=O)N2CCOCC2)ccc1Cl)c1ccccc1	none
CN(Cc1ccccc1)C(=O)c1ccc(NC(=O)Cc2cccc(NC(=O)C3CCCN(C(=O)C4CCC4)C3)c2)cc1 (stereo not drawn)	Pf growth 48h 9.28µM, Pf growth 96h inconclusive (no result: Cycloheximide cs, Shiga toxin inh)
O=C(Nc1ccc(N2CCCCCC2)cc1)c1cccc(S(=O)(=O)N2CCOCC2)c1	Pf growth 48h 13.1µM, Pf growth 96h 10.4µM (no result: Cycloheximide cs, Shiga toxin inh)
COc1ccc(C2Nc3ccccc3C(=O)N2c2ccc(C)cc2)cc1COc1ccccn1 (stereo not drawn)	Cycloheximide cs 37
CC(=O)COc1ccc2c3c(c(=O)oc2c1C)CCCCC3	Cycloheximide cs 19, Pf growth 96h inconclusive, Shiga toxin inh 64
Cc1onc(-c2ccccc2Cl)c1C(=O)OCC(=O)c1ccc[nH]1	Pf growth 48h inconclusive (no result: Cycloheximide cs, Shiga toxin inh)
COc1cc2c(cc1OC)CN(CC(=O)Nc1cccc(C(F)(F)F)c1)CC2	none
O=[N+]([O-])c1ccc(N2CCN(c3ccccc3)CC2)cc1	none
Cc1cc[n+](-c2[nH]c(=O)sc2/C=N/N=C(\[O-])c2ccccc2)cc1C	Cycloheximide cs 38.9, Shiga toxin inh 73.8
O=C(c1ccc2nccnc2c1)N1CCCC(N2CCN(c3ccc(F)cc3)CC2)C1 (stereo not drawn)	Pf growth 96h inconclusive
CCC(CNc1cc(OC)cc2cccnc12)NC1CCCCC1 (stereo not drawn)	Pf growth 48h inconclusive, Pf growth 96h inconclusive
O=C(c1ccc(C#CC2(O)CCCCC2)cc1)N1CCN(C(c2ccccc2)c2ccccc2)CC1	Cycloheximide cs 21.3 (no result: Pf growth 48h)
COc1ccc(CCNC(=O)COc2ccc(S(=O)(=O)NC3CCCCC3)cc2Cl)cc1OC	Pf growth 48h 12µM
O=C(NCc1ccco1)c1cccc(Nc2nc3ccc(Br)cc3[nH]2)c1	Pf growth 48h 12µM, Pf growth 96h 13µM
COc1ccccc1NC(=O)Nc1nc(CC(=O)Nc2cccc(F)c2)cs1	Pf growth 48h 4.1µM, Pf growth 96h 2.1µM (no result: Cycloheximide cs, Shiga toxin inh)
COC(=O)C1=C(C)N=c2s/c(=C/c3ccoc3)c(=O)n2C1c1ccccc1 (stereo not drawn)	Pf growth 48h inconclusive
Cc1ccc(-c2ncccc2OC(=O)C23CC4CC(CC(C4)C2)C3)cc1	Pf growth 48h inconclusive, Pf growth 96h 9.3µM
COc1cccc(C(=O)COc2ccc(NC(=O)c3ccccc3)cc2)c1	Cycloheximide cs 16.1, Pf growth 96h inconclusive
Clc1ccc(N/N=C/c2ccncc2)cc1Cl	Cycloheximide cs 37.9, Pf growth 48h 2.33µM, Pf growth 96h 1.17µM, Shiga toxin inh 60.2
CC(C)C[C@@H](N)C(=O)O	Pf growth 96h inconclusive (no result: Cycloheximide cs, Shiga toxin inh)
Cc1ccc(CN2CCN(Cc3ccc4cccc(F)c4n3)CC2CCO)cc1 (stereo not drawn)	none
C=CCn1c(SC(C)C(=O)NCc2ccc3c(c2)OCO3)nc2scc(-c3ccccc3)c2c1=O (stereo not drawn)	Pf growth 48h inconclusive, Pf growth 96h 6.6µM
O=C(c1ccc2c(c1)C(=O)N(CCCO)C2=O)c1ccc2c(c1)C(=O)N(CCCO)C2=O	none (no result: Pf growth 96h)
CC1(c2ccc3noc(-c4ccc(F)cc4)c3c2)OCCO1	Cycloheximide cs 19, Pf growth 96h inconclusive (no result: Pf growth 48h)
Cc1ccc(NC(=O)c2ccccc2N2C(=O)C3C4C=CC(C5CC45)C3C2=O)cc1C (stereo not drawn)	Pf growth 48h inconclusive, Pf growth 96h 9.3µM
Cc1nc(-c2ccc(S(=O)(=O)NCc3ccccn3)s2)cs1	none
Cc1ccccc1CC(=O)Nc1cccnc1	none
O=C(/C=C/NCC(=O)c1ccccc1)c1ccc(Br)cc1	Pf growth 96h inconclusive, Shiga toxin inh 45.4
CCc1noc(C)c1C(=O)Nc1cc(S(=O)(=O)N(CC)CC)ccc1N1CCCC1	none (no result: Cycloheximide cs, Shiga toxin inh)
COCCCn1c(-c2ccccc2Cl)n[nH]c1=S	Pf growth 96h 1.9µM
COc1ccc(Nc2nc(-c3ccccc3)nc3ccccc23)cc1	Pf growth 48h inconclusive, Pf growth 96h inconclusive
COc1ccccc1C1=NNC(=NCc2ccccc2)SC1	Cycloheximide cs 31.4, Shiga toxin inh 33.0
O=C(N/N=C/C1CC=CCC1)c1ccccc1O (stereo not drawn)	Cycloheximide cs 29, Shiga toxin inh 39
Cc1nc(N)nc(N/N=C/c2ccccc2)n1	Cycloheximide cs 14.0, Shiga toxin inh 40.7
Nc1nnc(CSc2ccc(Cl)cc2)s1	Cycloheximide cs 50, Pf growth 96h inconclusive
CCc1nc(OCC(=O)c2ccccc2)c(C#N)c2c1COC(C)(C)C2	Pf growth 96h 12µM (no result: Pf growth 48h)
CSc1ccc(N=Nc2c(C)[nH]n(C)c2=O)cc1	Cycloheximide cs 46, Pf growth 48h inconclusive, Pf growth 96h inconclusive, Shiga toxin inh 67
COc1ccc2nc(NC(=O)c3cccc(OCc4c(C)noc4C)c3)sc2c1	Cycloheximide cs 43.6, Shiga toxin inh 118.2
c1ccc(Cn2c(SCc3nc4ccccc4s3)nnc2-c2ccco2)cc1	none (no result: Pf growth 96h)
CCOC(=O)/C=c1\s/c(=C(\C#N)C(=O)NC)n(-c2ccccc2)c1=O	none
C=CCOc1c(Cl)cc(C(=S)N2CCCC2)cc1OCC	none
CCCCn1c(N)c(N(CCOC)C(=O)CSCc2cccc(C)c2)c(=O)[nH]c1=O	none (no result: Cycloheximide cs, Shiga toxin inh)
Cn1ncc(Cl)c1C(=O)N/N=C/c1ccccn1	Cycloheximide cs 20
O=C(Nc1cnn(C23CC4CC(CC(C4)C2)C3)c1)c1cc(-c2ccccc2)on1	Pf growth 48h 10.4µM (no result: Pf growth 96h)
